Values without a mark were called inactive. Activity calls are given as the source filed them. Calls come from the whole dose curve; as a rule, active = well fitted curve in the direction sought with a large enough effect in the repeat runs; inconclusive = weak or mixed curves; inactive = flat fitted curve, though single readings scatter.
test: qHTS assay to test for compound auto fluorescence at 535 nm (green) in HepG2 cells (AID 720675); settings: green autofluorescence 485/535 nm, 1 h; series mostly up to 46 µM; fluorescence, % of fluorescein control: at the top concentration
Text: National Center for Advancing Translational Sciences [NCATS]
NIH Chemical Genomics Center [NCGC]
U.S. Environmental Protection Agency [EPA]
National Institutes of Environmental Health Sciences [NIEHS]
National Toxicology Program [NTP]
U.S. Food and Drug Administration [FDA]
Compound auto fluorescence often interferes with screening of the compound library against various biological targets and signaling pathways. Some of these compounds may have fluorophoric properties. Such properties may interfere with the assay outputs resulting in false positives and/or negatives. To decrease such complications and ensure the compound activities are relevant in terms of biological response, the Tox21 10K compound library was screened for auto fluorescence.
From the fluorophores used as reporter signals in our screening assays, the auto fluorescence equivalencies of compounds against three fluorophores have been evaluated: Triamterene, Fluorescein and Rose Bengal sodium for blue, green and red fluorescence, respectively. The fluorescence intensities were measured using Excitation/Emission wavelengths at 405/460nm, 485/535nm and 540/590nm for blue, green and red labels, respectively. This assay includes the green fluorescence data.
Tox21 Assay Protocol Summary:
2,000 HepG2 cells in 5 uL of culture medium (MEM containing 10% FBS) per well were dispensed into black wall/clear bottom 1536-well plates using a Multidrop Combi Dispenser (ThermoFisher Scientific, Waltham, MA). The assay plates were incubated overnight at 37 C to allow cell attachment to the well bottom, followed by the transfer of 23 nL compound or DMSO vehicle by a pintool work station (Kalypsys , San Diego, CA). After the assay plates were incubated for 1 hr at 37 C and 5% CO2, fluorescence intensities in the assay plates were measured by an Envision (PerkinElmer, Shelton, CT) plate reader using three labels for measuring blue, green and red fluorescence at […] 460, 535 and 590 nm respectively.
% is set by controls: 0 for no effect and ±100 for the full control effect.

SMILES	fluorescence, % of fluorescein control	Potency
CN1[C@@H](CC(=O)c2ccccc2)CCC[C@H]1C[C@H](O)c1ccccc1	0.238%	–
O=C1OC(=O)c2cc(-c3ccc4c(c3)C(=O)OC4=O)ccc21	-0.202% [at 91.3 µM]	–
Nc1ccc(N)c([N+](=O)[O-])c1	-0.414% [at 91.3 µM]	–
CCCCCN=C(N)N/N=C/c1c[nH]c2ccc(OC)cc12	-0.0229%	–
O=C(N[C@H](CO)[C@H](O)c1ccc([N+](=O)[O-])cc1)C(Cl)Cl	–	inactive
CN1CCN(CCCN2c3ccccc3Sc3ccc(Cl)cc32)CC1	-0.0092%	–
C[C@]12O[C@H](C[C@]1(O)CO)n1c3ccccc3c3c4c(c5c6ccccc6n2c5c31)CNC4=O	-0.327%	–
C[N+]1(CCCCC[N+]2(C)CCCC2)CCCC1	0.0005%	–
CCCCCCCCOC(=O)c1cc(O)c(O)c(O)c1	-0.0234% [at 91.3 µM]	–
COC(=O)C[C@](O)(CCCC(C)(C)O)C(=O)O[C@@H]1C(OC)=CC23CCCN2CCc2cc4c(cc2[C@H]13)OCO4 (stereo not given in full)	–	inactive
CC(C)=CCC/C(C)=C/CC/C(C)=C/CC/C(C)=C/CC1=C(C)C(=O)c2ccccc2C1=O	–	inactive
O=C(O)COc1ccccc1/C=N/NC(=O)c1ccncc1	-0.0639%	–
O=C(O)Cc1nn(Cc2ccc(Br)cc2F)c(=O)c2ccccc12	0.0768%	–
CC(=O)N(C)C	–	inactive
Nc1nc(/C(=C/CC(=O)O)C(=O)N[C@@H]2C(=O)N3C(C(=O)O)=CCS[C@H]23)cs1	0.0631%	–
Cc1ccc(C(C)(C)c2ccc(C)cc2)cc1	-0.0739%	–
COc1c(Br)cc(Br)c(C)c1Br	0.108% [at 91.3 µM]	–
O=C1c2ccccc2C(=O)C1c1ccc(F)cc1	-0.0482%	–
CCN(CC)CC#CCOC(=O)C(O)(c1ccccc1)C1CCCCC1 (stereo not given)	0.0869%	–
CCC(C)(C)c1ccc(CC(C)CN2C[C@@H](C)O[C@@H](C)C2)cc1 (stereo not given in full)	0.0395%	–

SMILES	fluorescence, % of fluorescein control	Potency
CCCCCCCCCCCCCCCCC(C(=O)O)C(O)(CC(=O)O)C(=O)O (stereo not given)	0.129%	–
CCOc1ccc(S(=O)(=O)O)c2cccnc12	-0.0216%	–
CO[C@H](C(=O)[C@@H](O)[C@@H](C)O)C1Cc2cc3cc(O[C@H]4C[C@@H](O[C@H]5C[C@@H](O)[C@H](O)[C@@H](C)O5)[C@@H](O)[C@@H](C)O4)c(C)c(O)c3c(O)c2C(=O)[C@H]1O[C@H]1C[C@@H](O[C@H]2C[C@@H](O[C@H]3C[C@](C)(O)[C@H](O)[C@@H](C)O3)[C@H](O)[C@@H](C)O2)[C@H](O)[C@@H](C)O1 (stereo not given in full)	–	inactive
Cc1cc(C(=O)NCCc2ccc(S(=O)(=O)NC(=O)NN3CCCCCC3)cc2)no1	0.0175%	–
CCCCCCCCCCCC[n+]1ccc2ccccc2c1	-0.006%	–
C[S+](C)CCC(N)C(=O)O (stereo not given)	-0.0003%	–
CC(=O)OCC1=C(C(=O)O)N2C(=O)[C@@H](NC(=O)Cc3ccccc3)[C@H]2SC1	0.0872%	–
NC(=O)[C@@H]1CCCN1C(=O)[C@H](Cc1cnc[nH]1)NC(=O)[C@@H]1CCC(=O)N1	-0.0133%	–
CCCCC[C@H](O)/C=C/[C@@H]1[C@@H](C/C=C\CCCC(=O)O)[C@@H](O)C[C@H]1O	–	inactive
O=C(O)c1cc2cc(Cc3cccnc3)ccc2o1	0.0052%	–
COc1cc(NS(C)(=O)=O)ccc1Nc1c2ccccc2nc2ccccc12	0.0773%	–
CC(C)(S)C(=O)N[C@@H](CS)C(=O)O	–	inactive
CCN(CC)CCOC[C@H]1O[C@@H](O)[C@H](OCCN(CC)CC)[C@@H](O)[C@@H]1O	0.0069%	–
COc1cc2c(c(OC)c1OC)-c1c(cc3c(c1OC)OCO3)C[C@@H](C)[C@](C)(O)C2	–	inactive
C=C1C(CCl)(CCl)C2(Cl)C(Cl)C(Cl)C1(Cl)C2(Cl)Cl (stereo not given)	–	inactive
O=C1CCC/C=C\CCCCCCCCCC1	0.018% [at 91.3 µM]	–
CC(=O)Oc1cc(C(F)(F)F)ccc1C(=O)O	-0.112% [at 18.6 µM]	–
NC(=O)[C@@H]1C[C@]2(NC(=O)NC2=O)c2cc(F)ccc2O1	0.168%	–
CNC(=O)OCc1cccc(COC(=O)NC)n1	-0.129%	–
CC[C@@]1([C@@H]2O[C@@H]([C@H]3O[C@@](O)(CO)[C@H](C)C[C@@H]3C)C[C@@H]2C)CC[C@H]([C@]2(C)CC[C@]3(C[C@H](O)[C@@H](C)[C@@H]([C@@H](C)[C@@H](OC)[C@H](C)C(=O)O)O3)O2)O1 (stereo in doubt)	–	inactive
